Test [1] deals with Ribosomal protein S6 kinase alpha-6 (Homo sapiens) (UniProt Q9UK32). The settings on record: at 1 µM.
Test [2] addresses T1, Serine/threonine-protein kinase Sgk1 (Homo sapiens) (UniProt O00141).
T1 sequence (whole entry): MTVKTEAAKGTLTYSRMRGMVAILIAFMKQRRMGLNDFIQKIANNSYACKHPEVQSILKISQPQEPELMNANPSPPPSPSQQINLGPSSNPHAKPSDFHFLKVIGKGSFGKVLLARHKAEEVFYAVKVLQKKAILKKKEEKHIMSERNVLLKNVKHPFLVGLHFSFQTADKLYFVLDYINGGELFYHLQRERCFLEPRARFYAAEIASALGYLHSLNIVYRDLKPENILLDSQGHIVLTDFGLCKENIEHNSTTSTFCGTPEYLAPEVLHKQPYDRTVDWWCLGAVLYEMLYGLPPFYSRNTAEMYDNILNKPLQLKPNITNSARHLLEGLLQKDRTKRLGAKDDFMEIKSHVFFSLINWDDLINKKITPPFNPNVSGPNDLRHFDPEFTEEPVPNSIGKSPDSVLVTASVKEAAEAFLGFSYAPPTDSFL
The settings on record: at 0.1 µM.

The target in test [3] is T1, Serine/threonine-protein kinase Sgk1 (Homo sapiens). The settings on record: at 1 µM.
Test [4] has as its target T2, Serine/threonine-protein kinase Sgk2 (Homo sapiens) (UniProt Q9HBY8).
T2 sequence (whole entry): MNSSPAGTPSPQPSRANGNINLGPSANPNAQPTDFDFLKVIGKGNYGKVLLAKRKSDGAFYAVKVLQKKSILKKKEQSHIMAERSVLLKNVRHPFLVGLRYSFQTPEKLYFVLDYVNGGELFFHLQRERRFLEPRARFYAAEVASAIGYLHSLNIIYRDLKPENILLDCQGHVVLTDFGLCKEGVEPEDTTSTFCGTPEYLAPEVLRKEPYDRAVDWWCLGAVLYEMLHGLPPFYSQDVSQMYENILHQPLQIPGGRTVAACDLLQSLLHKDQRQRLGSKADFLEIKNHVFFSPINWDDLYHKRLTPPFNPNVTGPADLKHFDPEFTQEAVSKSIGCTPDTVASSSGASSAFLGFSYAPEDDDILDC
The note with it: at 0.1 µM.

Test [5] concerns the target T2, Serine/threonine-protein kinase Sgk2 (Homo sapiens). The note with it: at 1 µM.
For test [6], the target named is T3, Serine/threonine-protein kinase Sgk3 (Homo sapiens) (UniProt Q96BR1).
T3 sequence (whole entry): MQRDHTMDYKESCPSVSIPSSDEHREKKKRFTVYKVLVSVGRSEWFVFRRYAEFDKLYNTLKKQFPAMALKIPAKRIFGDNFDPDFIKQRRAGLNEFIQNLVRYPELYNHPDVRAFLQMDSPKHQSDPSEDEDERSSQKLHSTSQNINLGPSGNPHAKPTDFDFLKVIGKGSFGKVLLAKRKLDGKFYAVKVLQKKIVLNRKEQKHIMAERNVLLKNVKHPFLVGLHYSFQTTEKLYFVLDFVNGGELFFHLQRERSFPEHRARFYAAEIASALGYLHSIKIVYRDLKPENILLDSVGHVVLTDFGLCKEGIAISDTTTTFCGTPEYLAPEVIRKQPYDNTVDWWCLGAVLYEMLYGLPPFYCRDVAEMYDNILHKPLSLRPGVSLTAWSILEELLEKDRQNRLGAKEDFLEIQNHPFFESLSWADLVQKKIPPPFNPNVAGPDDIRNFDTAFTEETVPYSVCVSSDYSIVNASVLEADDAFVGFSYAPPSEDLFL
The note with it: at 0.1 µM.

In test [7] the target is T3, Serine/threonine-protein kinase Sgk3 (Homo sapiens). The note with it: at 1 µM.
Test [8] deals with 5'-AMP-activated protein kinase catalytic subunit alpha-1 (Homo sapiens) (UniProt Q13131). The settings on record: at 0.1 µM.
Test [9] shares this target. The note with it: at 1 µM.
Test [10] concerns the target 5'-AMP-activated protein kinase catalytic subunit alpha-2 (Homo sapiens) (UniProt P54646). The settings on record: at 0.1 µM.
Test [11] shares this target. The note with it: at 1 µM.
The target in test [12] is T4, NUAK family SNF1-like kinase 1 (Homo sapiens) (UniProt O60285).
T4 sequence (whole entry): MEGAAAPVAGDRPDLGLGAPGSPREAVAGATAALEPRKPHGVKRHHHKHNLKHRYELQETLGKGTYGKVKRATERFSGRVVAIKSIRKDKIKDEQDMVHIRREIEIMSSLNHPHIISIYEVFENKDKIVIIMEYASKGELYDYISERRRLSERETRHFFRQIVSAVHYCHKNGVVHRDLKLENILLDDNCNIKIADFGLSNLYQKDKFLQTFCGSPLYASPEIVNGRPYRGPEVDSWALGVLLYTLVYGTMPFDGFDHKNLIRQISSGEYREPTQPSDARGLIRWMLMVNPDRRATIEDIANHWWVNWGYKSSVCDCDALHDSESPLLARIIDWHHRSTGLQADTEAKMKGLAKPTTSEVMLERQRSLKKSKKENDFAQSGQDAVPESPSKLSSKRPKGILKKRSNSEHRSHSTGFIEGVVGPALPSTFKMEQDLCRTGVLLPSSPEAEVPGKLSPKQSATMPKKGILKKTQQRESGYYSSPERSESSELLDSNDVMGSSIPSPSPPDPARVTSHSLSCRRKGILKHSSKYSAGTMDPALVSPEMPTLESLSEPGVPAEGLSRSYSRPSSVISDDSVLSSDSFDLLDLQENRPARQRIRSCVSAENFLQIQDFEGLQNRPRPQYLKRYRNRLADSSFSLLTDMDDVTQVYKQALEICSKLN
The note with it: at 0.1 µM.

The target of test [13] is T4, NUAK family SNF1-like kinase 1 (Homo sapiens). The settings on record: at 1 µM.
In test [14] the target is T5, Serine/threonine-protein kinase BRSK1 (Homo sapiens) (UniProt Q8TDC3).
T5 sequence (whole entry): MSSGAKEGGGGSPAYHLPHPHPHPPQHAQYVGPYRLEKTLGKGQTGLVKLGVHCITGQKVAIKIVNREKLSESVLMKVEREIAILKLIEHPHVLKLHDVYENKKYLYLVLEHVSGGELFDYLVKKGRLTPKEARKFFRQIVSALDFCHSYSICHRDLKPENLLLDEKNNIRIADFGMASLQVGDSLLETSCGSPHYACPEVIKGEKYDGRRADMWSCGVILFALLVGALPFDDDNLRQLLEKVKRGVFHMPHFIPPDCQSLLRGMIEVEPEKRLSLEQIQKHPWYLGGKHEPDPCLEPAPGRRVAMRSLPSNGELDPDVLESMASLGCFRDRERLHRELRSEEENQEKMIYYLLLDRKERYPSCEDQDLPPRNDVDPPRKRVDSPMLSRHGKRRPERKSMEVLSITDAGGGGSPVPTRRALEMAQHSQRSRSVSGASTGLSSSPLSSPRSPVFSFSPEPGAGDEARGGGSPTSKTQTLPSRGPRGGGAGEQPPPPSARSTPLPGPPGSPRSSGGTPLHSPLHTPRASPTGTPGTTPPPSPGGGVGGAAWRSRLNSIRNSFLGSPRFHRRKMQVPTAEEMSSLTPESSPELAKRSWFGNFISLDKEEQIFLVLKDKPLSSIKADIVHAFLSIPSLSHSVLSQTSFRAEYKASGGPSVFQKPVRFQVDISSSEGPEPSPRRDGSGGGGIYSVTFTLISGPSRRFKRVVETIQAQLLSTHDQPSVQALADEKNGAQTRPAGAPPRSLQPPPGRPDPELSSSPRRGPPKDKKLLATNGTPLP
The settings on record: at 0.1 µM.

Test [15] addresses T5, Serine/threonine-protein kinase BRSK1 (Homo sapiens). The settings on record: at 1 µM.
Test [16] deals with T6, Serine/threonine-protein kinase BRSK2 (Homo sapiens) (UniProt Q8IWQ3).
T6 sequence (whole entry): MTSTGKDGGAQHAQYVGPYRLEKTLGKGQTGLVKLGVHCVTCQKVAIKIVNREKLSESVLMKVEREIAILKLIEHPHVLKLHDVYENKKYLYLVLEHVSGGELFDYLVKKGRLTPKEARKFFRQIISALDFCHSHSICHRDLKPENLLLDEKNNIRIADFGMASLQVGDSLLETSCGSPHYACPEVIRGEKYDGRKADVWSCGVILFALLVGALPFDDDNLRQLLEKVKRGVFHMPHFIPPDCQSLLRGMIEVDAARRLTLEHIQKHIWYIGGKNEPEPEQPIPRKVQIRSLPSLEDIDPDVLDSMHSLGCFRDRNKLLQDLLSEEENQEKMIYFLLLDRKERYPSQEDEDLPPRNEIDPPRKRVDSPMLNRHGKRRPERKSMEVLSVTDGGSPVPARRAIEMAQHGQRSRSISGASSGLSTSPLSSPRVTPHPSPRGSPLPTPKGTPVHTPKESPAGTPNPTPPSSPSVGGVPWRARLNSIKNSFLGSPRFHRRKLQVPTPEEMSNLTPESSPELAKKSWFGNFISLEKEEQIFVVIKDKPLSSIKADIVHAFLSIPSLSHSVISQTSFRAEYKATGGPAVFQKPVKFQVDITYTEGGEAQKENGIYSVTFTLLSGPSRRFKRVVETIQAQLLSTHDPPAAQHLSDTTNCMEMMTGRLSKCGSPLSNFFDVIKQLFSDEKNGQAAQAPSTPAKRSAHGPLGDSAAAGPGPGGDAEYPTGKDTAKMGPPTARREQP
The settings on record: at 0.1 µM.

For test [17], the target named is T6, Serine/threonine-protein kinase BRSK2 (Homo sapiens). The settings on record: at 1 µM.
Test [18] deals with Calcium/calmodulin-dependent protein kinase type 1D (Homo sapiens) (UniProt Q8IU85). The settings on record: at 0.1 µM.
Test [19] has the same target. The settings on record: at 1 µM.
In test [20] the target is Calcium/calmodulin-dependent protein kinase type II subunit alpha (Homo sapiens) (UniProt Q9UQM7). The note with it: at 0.1 µM.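 Note: reported values are averages (mean inhibition of CAMK2A).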
Chain of Calcium/calmodulin-dependent protein kinase type II subunit alpha (Homo sapiens) (Q9UQM7 whole entry): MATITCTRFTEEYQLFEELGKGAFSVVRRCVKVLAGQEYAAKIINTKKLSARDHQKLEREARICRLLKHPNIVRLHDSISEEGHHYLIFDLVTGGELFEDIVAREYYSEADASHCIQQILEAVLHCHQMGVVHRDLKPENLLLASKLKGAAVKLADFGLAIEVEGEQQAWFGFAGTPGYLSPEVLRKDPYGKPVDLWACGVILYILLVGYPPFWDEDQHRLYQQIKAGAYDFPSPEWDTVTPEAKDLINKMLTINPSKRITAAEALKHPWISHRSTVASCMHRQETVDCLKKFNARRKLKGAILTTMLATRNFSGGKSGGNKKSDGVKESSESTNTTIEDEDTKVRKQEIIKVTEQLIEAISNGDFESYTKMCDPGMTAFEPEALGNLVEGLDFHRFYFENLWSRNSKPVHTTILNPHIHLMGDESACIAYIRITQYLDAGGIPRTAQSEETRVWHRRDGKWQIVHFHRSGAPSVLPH

Chain of 5'-AMP-activated protein kinase catalytic subunit alpha-2 (Homo sapiens) (P54646 whole entry, looked up): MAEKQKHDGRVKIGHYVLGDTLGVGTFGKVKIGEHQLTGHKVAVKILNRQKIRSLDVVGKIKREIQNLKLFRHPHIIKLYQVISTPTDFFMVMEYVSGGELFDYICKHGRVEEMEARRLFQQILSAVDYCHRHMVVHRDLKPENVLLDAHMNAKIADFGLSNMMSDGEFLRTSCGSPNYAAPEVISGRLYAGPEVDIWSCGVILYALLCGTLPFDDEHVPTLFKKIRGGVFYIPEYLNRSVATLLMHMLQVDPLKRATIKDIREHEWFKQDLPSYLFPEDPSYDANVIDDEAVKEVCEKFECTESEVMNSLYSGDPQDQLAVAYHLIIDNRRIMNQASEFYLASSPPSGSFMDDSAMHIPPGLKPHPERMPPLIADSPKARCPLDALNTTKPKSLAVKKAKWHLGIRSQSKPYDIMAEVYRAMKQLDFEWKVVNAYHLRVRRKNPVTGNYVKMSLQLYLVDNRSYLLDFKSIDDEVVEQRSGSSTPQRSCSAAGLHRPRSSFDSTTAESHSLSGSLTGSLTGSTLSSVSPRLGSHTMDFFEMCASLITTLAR
Chain of Ribosomal protein S6 kinase alpha-6 (Homo sapiens) (Q9UK32 whole entry): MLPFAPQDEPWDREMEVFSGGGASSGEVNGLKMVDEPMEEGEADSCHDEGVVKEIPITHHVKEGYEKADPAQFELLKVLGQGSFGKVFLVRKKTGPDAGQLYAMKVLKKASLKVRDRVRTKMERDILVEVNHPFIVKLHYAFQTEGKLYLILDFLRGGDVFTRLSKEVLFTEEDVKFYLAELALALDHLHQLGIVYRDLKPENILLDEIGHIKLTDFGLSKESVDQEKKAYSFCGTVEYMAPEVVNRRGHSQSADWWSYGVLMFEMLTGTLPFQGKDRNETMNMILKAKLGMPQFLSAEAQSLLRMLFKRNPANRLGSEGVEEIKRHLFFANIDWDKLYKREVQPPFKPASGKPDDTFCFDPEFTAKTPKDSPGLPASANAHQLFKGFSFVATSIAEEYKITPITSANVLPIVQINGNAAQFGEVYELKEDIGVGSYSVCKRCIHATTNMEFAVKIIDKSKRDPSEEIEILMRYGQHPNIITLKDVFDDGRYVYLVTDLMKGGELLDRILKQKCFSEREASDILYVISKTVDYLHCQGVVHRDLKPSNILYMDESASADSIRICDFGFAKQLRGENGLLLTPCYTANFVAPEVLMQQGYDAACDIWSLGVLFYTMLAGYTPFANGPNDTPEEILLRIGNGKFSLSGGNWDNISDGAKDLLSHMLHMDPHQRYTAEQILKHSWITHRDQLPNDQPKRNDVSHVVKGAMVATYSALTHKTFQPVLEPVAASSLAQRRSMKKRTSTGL
Chain of Calcium/calmodulin-dependent protein kinase type 1D (Homo sapiens) (Q8IU85 whole entry, looked up): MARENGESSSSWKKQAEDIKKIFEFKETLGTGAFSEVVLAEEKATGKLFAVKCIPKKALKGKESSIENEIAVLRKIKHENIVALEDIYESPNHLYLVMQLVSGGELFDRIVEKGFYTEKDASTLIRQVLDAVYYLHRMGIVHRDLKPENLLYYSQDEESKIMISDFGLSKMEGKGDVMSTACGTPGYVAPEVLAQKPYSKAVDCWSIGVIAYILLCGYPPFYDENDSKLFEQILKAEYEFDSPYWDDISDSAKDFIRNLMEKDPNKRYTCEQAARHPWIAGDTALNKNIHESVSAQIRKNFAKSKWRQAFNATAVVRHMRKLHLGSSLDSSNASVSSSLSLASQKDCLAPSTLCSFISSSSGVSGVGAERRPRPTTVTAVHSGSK
Chain of 5'-AMP-activated protein kinase catalytic subunit alpha-1 (Homo sapiens) (Q13131 whole entry, looked up): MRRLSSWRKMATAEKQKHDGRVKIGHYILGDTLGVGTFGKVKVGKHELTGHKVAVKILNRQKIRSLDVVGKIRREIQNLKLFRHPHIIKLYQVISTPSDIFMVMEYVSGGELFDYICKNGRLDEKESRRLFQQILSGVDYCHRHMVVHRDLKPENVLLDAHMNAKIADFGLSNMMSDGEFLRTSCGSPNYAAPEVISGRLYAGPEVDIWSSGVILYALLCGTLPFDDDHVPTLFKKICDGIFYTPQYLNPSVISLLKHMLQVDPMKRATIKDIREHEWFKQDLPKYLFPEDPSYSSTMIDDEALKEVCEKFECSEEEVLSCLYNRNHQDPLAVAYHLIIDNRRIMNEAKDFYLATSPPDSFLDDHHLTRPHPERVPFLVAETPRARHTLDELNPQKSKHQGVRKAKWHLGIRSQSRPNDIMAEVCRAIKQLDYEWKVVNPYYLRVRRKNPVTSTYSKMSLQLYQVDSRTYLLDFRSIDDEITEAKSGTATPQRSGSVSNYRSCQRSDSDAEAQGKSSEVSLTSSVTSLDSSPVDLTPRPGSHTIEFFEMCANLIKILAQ

In the case of `COc1cc(C=NNc2ncnc3c2cnn3-c2ccccc2)ccc1O`, the inhibition – broadly, the drop in the measured response relative to a control, in per cent – is 6.36% in test [1]; 4.35% in [2]; 12.3% in test [3]; 1.73% in test [4]; 12.3% in test [5]; 1.97% in test [6]. Further, the inhibition in test [7] amounted to 1.32%; in test [8], 2.74%; in test [9], 4.76%; in test [10], 0.75%; in test [11], 6.79%; in test [12], 16.1%. For the same compound, the inhibition in test [13] amounted to 57.3%; in [14], 8.76%; in test [15] it was 40.1%; in test [16], 10.3%; in test [17] it was 43.5%; in test [18], 0.83%. Moreover, the inhibition turned out to be 2.96% in [19] and 3.14% in test [20].

In the case of `COc1cc2c(cc1Nc1nc(N3CCc4ccccc43)c3cc[nH]c3n1)N(C(=O)CN(C)C)CC2`, the inhibition is 0.95% in test [1]; 0.53% in [2]; 1.07% in [3]; -0.51% in [4]; 2.34% in test [5]; 1.69% in [6]. In addition, the inhibition in [7] was -0.59%; in test [8] it was 2.03%; in test [9], 0.36%; in test [10], -1.68%; in test [11], 3.8%; in test [12], 4.37%. Also, the inhibition in test [13] was -4.13%; in test [14], 2.17%; in test [15], 0.61%; in [16], 0.98%; in test [17], 1.3%; in test [18], 0.34%. Moreover, the inhibition in test [19] worked out at 2.58%; in [20], 3.95%.

With `COC(=O)Nc1nc2cc(Oc3cccc(NC(=O)Nc4cc(C(F)(F)F)ccc4F)c3)ccc2[nH]1`, the inhibition was 1.04% in test [1]; 0.32% in [2]; 0.41% in test [3]; -2.66% in test [4]; -3.24% in test [5]; -0.34% in [6]. The inhibition is -0.49% in test [7]; 1.64% in test [8]; 0.51% in test [9]; 0.44% in test [10]; 3.68% in test [11]; 0.14% in test [12]. Also, the inhibition in [13] is -3.14%; in test [14], 1.74%; in [15], 1.87%; in test [16], 1.38%; in test [17], 2.1%; in test [18], 0.54%. Moreover, the inhibition in [19] was 4.96%; in test [20] it was 0.56%.

These data come from ChEMBL document CHEMBL1961873, “Compounds: GSK PKIS; Assays: Nanosyn kinase panel” (2012).
